Reference: PubChem BioAssay (Tox21)
Records with an inconclusive call do not appear. The source made the active and inactive calls. Unless noted, calls come from the whole dose curve; as a rule, active = well fitted curve in the direction sought with a large enough effect in the repeat runs; inconclusive = weak or mixed curves; inactive = no such curve, though single readings can be large; an effect the other way counts as inactive or inconclusive.

What was measured:
[1] = qHTS assay to identify small molecule antagonists of the estrogen related receptor (ERR) signaling pathway - cell viability counter screen (AID 1224818);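 note: series mostly up to about 46 µM; viability measured after 17.5 h of compound exposure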
Summary of the method: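 Here, ERR cells are plated at 2,000 cells per well, allowed 6 h to attach, and treated with compounds in DMSO for 17.5 h at 37 C. CellTiter-Fluor is then added and fluorescence read after 30 min.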

[2] = qHTS assay to identify small molecule antagonists of the estrogen related receptor (ERR) signaling pathway (AID 1224819;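 note: luminescence from an ERR-driven luciferase reporter measured with One-Glo reagent; series mostly up to about 46 µM; nearly all actives have a fitted effect of over 50% in size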)
Summary of the method: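 LOPAC library screened for antagonism as reduced One-Glo luminescence in ERR reporter cells (2,000/well). Compounds were added after 6 h pre-incubation and left 18 h at 37C; reading followed a 30 min room-temperature reagent step.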

[3] = qHTS assay to identify small molecule agonists of the estrogen related receptor (ERR) signaling pathway (AID 1224820)
Summary of the method: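 ERR reporter cells (NTP line) plated 2,000/well, incubated 6 h at 37 C/5% CO2, then pinned with compounds in DMSO and held 18 h at 37 C. One-Glo added; luminescence read after 30 min at room temperature.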

[4] = tested on: estrogen-related receptor alpha (ERRalpha) with PGC-1alpha coactivator, human; test: qHTS assay to identify small molecule antagonists of the estrogen related receptor signaling pathway with the pleiotropic PPARgamma coactivator (PGC) (AID 1224821; calls by dose curve;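 note: series mostly up to about 46 µM; lower luminescence signal means antagonism of PGC/ERR signalling; nearly all actives have a fitted effect of over 50% in size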)
Summary of the method: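 Cells engineered for PGC/ERR signalling (line from NTP) were plated 6 h at 37 C/5% CO2, then exposed to DMSO-dissolved compound for 18 h at 37 C. Luciferase activity was read by One-Glo luminescence after 30 min at room temperature.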

[5] = qHTS assay to identify small molecule antagonists of the estrogen related receptor signaling pathway with the pleiotropic PPARgamma coactivator (PGC) cell viability counter screen (AID 1224822;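 note: series mostly up to about 46 µM; viability read after 17.5 h compound exposure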)
Summary of the method: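 qHTS format, DMSO compound stocks pin-transferred onto PGC/ERR cells 6 h after plating; 17.5 h exposure at 37 C, then CellTiter-Fluor fluorescence.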

[6] = qHTS assay to identify small molecule agonists of the estrogen related receptor signaling pathway with the pleiotropic PPARgamma coactivator (PGC) (AID 1224823)
Summary of the method: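 PGC/ERR reporter cells were seeded, rested 6 h at 37 C/5% CO2, then exposed to compounds in DMSO by pin transfer for 18 h at 37 C. Luciferase activity was read as luminescence after One-Glo reagent and 30 min at room temperature.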

Measured: Potency

NCC(CP(=O)(O)O)c1ccc(Cl)cc1 (configuration not stated)
inactive: all assays above

CCCn1c(=O)c2[nH]c(C3CCCC3)nc2n(CCCOC(=O)c2ccc(S(=O)(=O)F)cc2)c1=O
inactive: all assays above

O=C(O)Cc1cnc[nH]1
inactive: all assays above

CC(N)c1cccc(Cl)c1Cl (configuration not stated)
inactive: all assays above

NC(CCP(=O)(O)O)C(=O)O (configuration not stated)
inactive: all assays above

NC(=O)c1cc(N2CC2)c([N+](=O)[O-])cc1[N+](=O)[O-]
inactive: all assays above

NC(CCCCCP(=O)(O)O)C(=O)O (configuration not stated)
inactive: all assays above

C[C@H](N)Cc1cccc(C(F)(F)F)c1
inactive: all assays above

NCCc1c[nH]c2ccccc12
inactive: all assays above

CC(C)[C@H]1CN[C@H](C(=O)O)[C@H]1CC(=O)O
inactive: all assays above

CCCN1CCO[C@@H]2c3cc(O)ccc3OC[C@H]21
inactive: all assays above

O=c1ccc2[nH]cc(C3=CCNCC3)c2[nH]1
inactive: all assays above

Clc1ccc(N2CC3CCC(C2)N3)nn1
inactive: all assays above

O=[N+]([O-])c1ccc2nc(N3CCNCC3)ccc2c1
inactive: all assays above

CC(=O)NBr
inactive: all assays above

OC1CCCCC1N1CCC(c2ccccc2)CC1 (configuration not stated)
inactive: all assays above

CN1CCC(c2c[nH]c3ccc(O)cc23)CC1
inactive: all assays above
